# PubChem BioAssay AID651774 (Broad Institute, 2012)
# Results with a measured potency or affinity are listed apart. Activity calls are given as the source filed them. No rule for the calls is given here.
# Experiment: cytotoxicity in HeLa cells, dose response, cytotoxicity control, cell-based, 24 h, dry powder (AID 651774)
# Settings: HeLa viability, CellTiter-Glo ATP luminescence; series mostly up to 35 µM
row,SMILES,outcome
1,CN(C)C(=O)Cc1ccc(-c2ccccc2)cc1,inactive
2,Cn1nnc(NCc2ccc(N3CCCC3)cc2)n1,inactive
3,O=C(Cc1cccc(C(F)(F)F)c1)NC1CCCC1,inactive
4,Cc1ccc2cc3c(NC(=O)c4ccco4)nn(C)c3nc2c1,inactive
5,O=C(Cc1cccnc1)NC1CCCC1,inactive
6,O=C(Cc1ccc(-c2ccccc2)cc1)NC1CCNCC1,inactive
7,CN(Cc1ccc(N2CCCC2)cc1)c1nnn(C)n1,inactive
8,Cn1nnc(NCc2ccc(C(F)(F)F)cc2)n1,inactive
9,CCn1nnc(NCc2ccccc2)n1,inactive
10,CCn1nnc(NCc2ccc(C(F)(F)F)cc2)n1,inactive
11,CCn1nnc(NCc2ccc(N3CCCC3)cc2)n1,inactive
12,N#Cc1cccc(CC(=O)NC2CCCC2)c1,inactive
13,Cn1nnnc1NCc1ccc(N2CCCC2)cc1,inactive
14,O=C(Cc1ccc(OC(F)(F)F)cc1)NC1CCCC1,inactive
15,CN(Cc1ccc(N2CCCC2)cc1)c1nnnn1C,inactive
16,Cc1ccc(CC(=O)NC2CCCC2)cc1,inactive
17,O=C(Cc1cccc(-c2ccccc2)c1)NC1CCCC1,inactive
18,O=C(Cc1ccc(-c2ccccc2)cc1)N1CCCCC1,inactive
19,O=C(Cc1ccccn1)NC1CCCC1,inactive
20,CCn1nnnc1NCc1ccc(N2CCCC2)cc1,inactive
21,O=C(Cc1ccc(-c2ccccn2)cc1)NC1CCCC1,inactive
22,O=C(Cc1ccc(-c2ccccc2)cc1)N1CCC1,inactive
23,O=C(Cc1ccc(-c2ccccc2)cc1)NC1CCCCC1,inactive
24,O=C(Cc1ccccc1F)NC1CCCC1,inactive
25,CCCn1nnnc1NCc1ccc(C(C)C)cc1,inactive
26,c1cc(N2CCCC2)ccc1CNc1nn[nH]n1,inactive
27,O=C(CCc1ccc(-c2ccccc2)cc1)NC1CCCC1,inactive
28,CC(C)c1ccc(CNc2nnn(C)n2)cc1,inactive
